This is an account of results in PubChem BioAssay (NCI).

This is part of a sample that, as a whole, favours compounds with a hit. Of some 83,000 tested, about 20% had one in any assay.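 Method: cells in 96-well plates; compound added at one concentration; 48 h incubation; percent growth measured; values under 10 scored active.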 Values without a mark were called inactive. Active and inactive are the calls of the source.

Among the test systems are HCT-15 colon; HT29 colon; SNB-75 CNS; SNB-19 CNS; U251 CNS; PC-3 prostate; SK-MEL-5 melanoma; UACC-62 melanoma; LOX IMVI melanoma; SK-MEL-28 melanoma; SK-MEL-2 melanoma; EKVX NSCLC; SN12C renal; UO-31 renal; TK-10 renal; ACHN renal; CAKI-1 renal; A498 renal; CCRF-CEM leukemia; MOLT-4 leukemia.
Common to all, as to assay: NCI-60 one-dose screen, 48 h (100 = growth as untreated, 0 = no growth, -100 = all killed)
What all share (conditions): 10 µM unless noted

For the compound `O=C(Oc1ccc(CO[N+](=O)[O-])cc1)c1ccccc1`, the growth is -83% (active) in the assay on HCT-15 colon; -60% (active) with HT29 colon; -97.9% (active) in the assay on SNB-75 CNS; -78.8% (active) in the assay on SNB-19 CNS; -91.2% (active) in the assay on U251 CNS; -91.7% (active) in the assay on PC-3 prostate. Also, the growth is -96.1% (active) with SK-MEL-5 melanoma; -76.3% (active) in the assay with UACC-62 melanoma; -87.4% (active) in the assay on LOX IMVI melanoma; -71.9% (active) in the assay on SK-MEL-28 melanoma; -72.3% (active) with SK-MEL-2 melanoma; -99.9% (active) in the assay with EKVX NSCLC. Besides, the growth in the assay on SN12C renal is -87.6% (active); with UO-31 renal it was -90.4% (active); with TK-10 renal it was -96.9% (active); in the assay with ACHN renal, -84.7% (active); in the assay with CAKI-1 renal, -97% (active); with A498 renal, -71.5% (active). Besides, the figures for the growth with CCRF-CEM leukemia and with MOLT-4 leukemia were -47.4% (active) and -50.1% (active), respectively.

Turning to `COc1ccc(C(=O)N/N=C/c2ccc(O)cc2O)cc1Nc1ccnc(C(F)(F)F)c1`, the growth was 40.1% with HCT-15 colon; 37.4% with HT29 colon; 26.4% in the assay on SNB-75 CNS; 34.2% in the assay on SNB-19 CNS; 28.3% with U251 CNS; 64.5% with PC-3 prostate. Also, the growth in the assay with SK-MEL-5 melanoma is 24.2%; in the assay with UACC-62 melanoma it was 1.67% (active); in the assay on LOX IMVI melanoma, 8.4% (active); with SK-MEL-28 melanoma, 42.9%; in the assay on SK-MEL-2 melanoma, 61.5%; in the assay on EKVX NSCLC it was 26.9%. For the same compound, the growth with SN12C renal is 33.1%; in the assay with UO-31 renal, 30.4%; with TK-10 renal, 53.4%; in the assay on ACHN renal, 35.8%; in the assay with CAKI-1 renal, 39.3%; in the assay with A498 renal it was 55.2%. Moreover, the growth in the assay on CCRF-CEM leukemia is 5.69% (active); with MOLT-4 leukemia it was 23.4%.

On to `COc1ccccc1/C=C1\COc2ccc(O)cc2C1=O`, for which the growth with HCT-15 colon was 48.7%; in the assay with HT29 colon, 51.6%; with SNB-75 CNS it was 96%; with SNB-19 CNS it was 90.6%; in the assay on U251 CNS, 62.3%; in the assay on PC-3 prostate it was 75.8%. For the same compound, the growth is 66.5% in the assay with SK-MEL-5 melanoma; 69.1% with UACC-62 melanoma; 34.6% in the assay with LOX IMVI melanoma; 101% in the assay on SK-MEL-28 melanoma; 93.5% with SK-MEL-2 melanoma; 102% with EKVX NSCLC. The growth with SN12C renal was 72%; in the assay with UO-31 renal, 74.6%; in the assay with TK-10 renal, 93.3%; with ACHN renal, 57.8%; in the assay with CAKI-1 renal, 68.1%; with A498 renal, 109%. Besides, the results for the growth with CCRF-CEM leukemia and with MOLT-4 leukemia were 6.4% (active) and 21%, respectively.

Consider `CN1CCN(Cc2ccc(NC(=O)c3cccc(C#Cc4c(N)ncc5ccc(F)cc45)c3)cc2C(F)(F)F)CC1`, for which the growth in the assay on HCT-15 colon was -77.9% (active); in the assay on HT29 colon, -56.1% (active); with SNB-75 CNS it was -92.4% (active); with SNB-19 CNS, -85.9% (active); in the assay on U251 CNS, -67.9% (active); in the assay on PC-3 prostate it was -19.2% (active). Also, the growth is -83.1% (active) in the assay with SK-MEL-5 melanoma; -51.1% (active) in the assay with UACC-62 melanoma; -97.9% (active) with LOX IMVI melanoma; -90.2% (active) in the assay with SK-MEL-28 melanoma; -49.9% (active) in the assay with SK-MEL-2 melanoma; -19.6% (active) with EKVX NSCLC. In addition, the growth in the assay on SN12C renal was 5.02% (active); in the assay on UO-31 renal it was -69.5% (active); in the assay on TK-10 renal it was -70.9% (active); in the assay with ACHN renal, -93.5% (active); in the assay on CAKI-1 renal it was -98.5% (active); in the assay with A498 renal it was -78.9% (active). The growth is -23.1% (active) with CCRF-CEM leukemia and -61.4% (active) with MOLT-4 leukemia.

As to `COc1cccc(C2C(C#N)=C(N)Oc3cc(OCCCCCC[P+](c4ccccc4)(c4ccccc4)c4ccccc4)ccc32)c1` (stereo not given), the growth is 62% with HCT-15 colon; -17.6% (active) in the assay on HT29 colon; -71.3% (active) with SNB-75 CNS; -65.8% (active) with SNB-19 CNS; -79.4% (active) in the assay with U251 CNS; -13.1% (active) in the assay with PC-3 prostate. The growth was -97.5% (active) in the assay on SK-MEL-5 melanoma; -66.8% (active) with UACC-62 melanoma; -93.8% (active) in the assay on LOX IMVI melanoma; -77.1% (active) in the assay on SK-MEL-28 melanoma; -59.2% (active) in the assay on SK-MEL-2 melanoma; -0.839% (active) with EKVX NSCLC. Also, the growth in the assay with SN12C renal was -31.4% (active); in the assay on UO-31 renal it was 39.2%; in the assay on TK-10 renal it was -16.5% (active); with ACHN renal, 18%; in the assay with CAKI-1 renal it was -8.91% (active); in the assay with A498 renal, -30% (active). For the same compound, the growth is 1.92% (active) in the assay with CCRF-CEM leukemia and -15.8% (active) in the assay on MOLT-4 leukemia.

For `CS(=O)(=O)Nc1cc(-c2ccc3ncnc(Nc4ccc(F)c(Cl)c4)c3c2)cnc1Cl`, the growth is 8.37% (active) with HCT-15 colon; 9.63% (active) in the assay on HT29 colon; -15.9% (active) in the assay with SNB-75 CNS; 20.1% in the assay with SNB-19 CNS; 3.05% (active) in the assay on U251 CNS; -7.94% (active) in the assay with PC-3 prostate. The growth was -93.5% (active) in the assay with SK-MEL-5 melanoma; -8.21% (active) in the assay on UACC-62 melanoma; -23.8% (active) in the assay with LOX IMVI melanoma; 14.8% with SK-MEL-28 melanoma; -7.25% (active) with SK-MEL-2 melanoma; -3.92% (active) with EKVX NSCLC. In addition, the growth with SN12C renal is 10.2%; in the assay on UO-31 renal, -3.81% (active); in the assay with TK-10 renal, -14.5% (active); in the assay on ACHN renal, 14.6%; in the assay with CAKI-1 renal, 3.33% (active); with A498 renal, -59.3% (active). Besides, the growth in the assay on CCRF-CEM leukemia was 9.76% (active); with MOLT-4 leukemia it was -19.9% (active).

Regarding `N#C/C(=C\c1ccc(Br)cc1)n1nnc2c(F)cccc21`, the growth was 1.57% (active) in the assay on HCT-15 colon; -0.198% (active) in the assay with HT29 colon; 18.8% with SNB-75 CNS; 15% with SNB-19 CNS; -19.5% (active) with U251 CNS; 4.26% (active) in the assay with PC-3 prostate. Also, the growth was -12.1% (active) with SK-MEL-5 melanoma; -37.5% (active) in the assay with UACC-62 melanoma; -69.1% (active) in the assay on LOX IMVI melanoma; -3.74% (active) with SK-MEL-28 melanoma; 28.4% in the assay on SK-MEL-2 melanoma; 30.6% in the assay with EKVX NSCLC. Further, the growth was -1.81% (active) with SN12C renal; -65.9% (active) with UO-31 renal; 2.41% (active) in the assay with TK-10 renal; -50.8% (active) in the assay with ACHN renal; -4.93% (active) in the assay with CAKI-1 renal; -21.9% (active) with A498 renal. For the same compound, the results for the growth in the assay on CCRF-CEM leukemia and with MOLT-4 leukemia were 2.97% (active) and 9.87% (active), respectively.
